17 molecules from PubChem BioAssay (EPA / NIEHS) can be followed below.

Read-out in assay [1]: Monokine induced gamma interferon (MIG), CXCL9 (gene 4283)
Kind of assay: BSK_hDFCGF_MIG: BioMAP Diversity Plus: hDFCGF Assay for Monokine induced gamma interferon (MIG) Biomarker Activity (AID 2283063). The settings on record: primary human foreskin fibroblasts; actives raise or lower the signal. The essentials: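 Human primary foreskin fibroblasts in the hDFCGF system, exposed to test chemical for 24 h; MIG measured by ELISA. Bidirectional curve fitting against DMSO negative control as activity baseline.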

Read-out in assay [2]: Matrix Metallopeptidase 1 (MMP1), MMP1 (gene 4312)
Description: BSK_hDFCGF_MMP1: BioMAP Diversity Plus: hDFCGF Assay for Matrix Metallopeptidase 1 (MMP1) Biomarker Activity (AID 2283064). The settings on record: primary human foreskin fibroblasts; actives raise or lower the signal. In outline:
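hDFCGF primary fibroblasts (human foreskin); chemical added; 24 h; MMP1 by ELISA; bidirectional fit vs DMSO.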

Read-out in assay [3]: Vascular cell adhesion molecule 1 (VCAM1), VCAM1 (gene 7412)
Kind of assay: BSK_hDFCGF_VCAM1: BioMAP Diversity Plus: hDFCGF Assay for Vascular cell adhesion molecule 1 (VCAM1) Biomarker Activity (AID 2283065).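 For AC50: VCAM-1 protein level quantified by ELISA after 24 h chemical exposure.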 The settings on record: primary human foreskin fibroblasts; actives raise or lower the signal. In outline: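 ELISA readout of VCAM-1 on human dermal fibroblast primary cultures, 24 h after chemical exposure. Gain or loss of signal fitted in both directions against DMSO baseline.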

Read-out in assay [4]: Plasminogen activator inhibitor-1 (PAI1), SERPINE1 (gene 5054)
Kind of assay: BSK_hDFCGF_PAI1: BioMAP Diversity Plus: hDFCGF Assay for Plasminogen activator inhibitor-1 (PAI1) Biomarker Activity (AID 2283066). The settings on record: primary human foreskin fibroblasts; actives raise or lower the signal. In outline: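 Primary dermal fibroblasts (human foreskin), hDFCGF system; compound 24 h; PAI-1 by ELISA; bidirectional fit vs DMSO control.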

Read-out in assay [5]: Intercellular Adhesion Molecule 1 (ICAM1), ICAM1 (gene 3383)
Kind of assay: BSK_KF3CT_ICAM1: BioMAP Diversity Plus: KF3CT Assay for Intercellular Adhesion Molecule 1 (ICAM1) Biomarker Activity (AID 2283067). The settings on record: primary human keratinocytes with fibroblasts; actives raise or lower the signal. The essentials:
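Cell-surface ICAM-1 was measured by ELISA 24 h after dosing primary human skin keratinocytes co-cultured with fibroblasts. Parallel SRB staining tracked overt cytotoxicity. Gain or loss of signal was fitted relative to DMSO.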

Read-out in assay [6]: Interferon-gamma inducible Protein 10 (IP10), CXCL10 (gene 3627)
Kind of assay: BSK_KF3CT_IP10: BioMAP Diversity Plus: KF3CT Assay for Interferon-gamma inducible Protein 10 (IP10) Biomarker Activity (AID 2283068). The settings on record: primary human keratinocytes with fibroblasts; actives raise or lower the signal. In outline:
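Human keratinocyte plus foreskin fibroblast primary co-culture exposed to test chemical for 24 h; IP-10 measured by ELISA. Concentration-response fitted bidirectionally against DMSO control as baseline.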

The nature of assay [7]: BSK_KF3CT_SRB: Viability Assessment in the BioMAP Diversity Plus: KF3CT Assay (AID 2283069).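 Note: total protein by sulforhodamine B staining as a cytotoxicity measure; read 24 h after compound addition.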 The settings on record: primary human keratinocytes with fibroblasts. In outline: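 Keratinocytes co-cultured with foreskin fibroblasts (human primary); chemical added, 24 h; fix 10% TCA, stain 0.1% SRB, A560. Bidirectional fit vs DMSO.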
Read-out in assay [8]: Interleukin-1 alpha (IL1a), IL1A (gene 3552)
Description: BSK_KF3CT_IL1a: BioMAP Diversity Plus: KF3CT Assay for Interleukin-1 alpha (IL1a) Biomarker Activity (AID 2283070). The settings on record: primary human keratinocytes with fibroblasts; actives raise or lower the signal. The essentials: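 Chemicals were dosed onto co-cultured human keratinocytes and foreskin fibroblasts, IL-1a was quantified by ELISA at 24 h, and activity was fitted in both directions relative to DMSO controls.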

Read-out in assay [9]: TIMP metallopeptidase inhibitor 2 (TIMP2), TIMP2 (gene 7077)
Kind of assay: BSK_KF3CT_TIMP2: BioMAP Diversity Plus: KF3CT Assay for TIMP metallopeptidase inhibitor 2 (TIMP2) Biomarker Activity (AID 2283071). The settings on record: primary human keratinocytes with fibroblasts; actives raise or lower the signal. In outline:
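Cells: human keratinocytes co-cultured with foreskin fibroblasts. Treat with chemical, 24 h. Measure TIMP-2 by ELISA; fit curves bidirectionally vs DMSO baseline.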

Read-out in assay [10]: Transforming growth factor beta 1 (TGFb1), TGFB1 (gene 7040)
Kind of assay: BSK_KF3CT_TGFb1: BioMAP Diversity Plus: KF3CT Assay for Transforming growth factor beta 1 (TGFb1) Biomarker Activity (AID 2283072). The settings on record: primary human keratinocytes with fibroblasts; actives raise or lower the signal. The essentials: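 Primary human skin cells (keratinocytes, foreskin fibroblasts) were co-cultured, exposed to test chemical and sampled at 24 h. TGF-b1 levels were measured by ELISA and fitted bidirectionally relative to DMSO.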

Where “and” joins values, the source holds several entries; their conditions need not be identical. Equal entries are not always repeated. The source holds several records for some structures; these can differ, active in one and inactive in another. Calls of active or inactive are those of the source. Rule for the calls: active = hit-call score of the fitted dose curve at least 0.9, where 1 is the maximum; inactive = score below 0.9.

For the molecule `CC1=NN(c2ccccc2)C(=O)C1`, the result in assay [1], in assay [2], in assay [3], in assay [4], in assay [5] and in assay [6] was inactive. Further, the result in assay [7], in assay [8], in assay [9] and in [10] was inactive.

Take `CCCCCCCCCCCC`: the AC50 (usually the concentration giving half of the maximal activity seen) in assay [1] is 11.6 µM (active) and 10.2 µM (active); in assay [2] it was 5.36 µM (active) and 7.16 µM (active); in [3] it was 8.36 µM (active) and 7.77 µM (active); in assay [4], 11.2 µM (active) and 10.6 µM (active); in assay [5], 15.2 µM (active) and 15.8 µM (active); in assay [6], 11.1 µM (active) and 10.1 µM (active). For the same molecule, the concentration at half-maximal activity (AC50) is 11.4 µM (active) and 12.2 µM (active) in assay [8]; 7.91 µM (active) and 9.05 µM (active) in assay [9]. Further, the result in [7] was inactive.

On to `Cc1ccc(C(=O)c2ccccc2)cc1`, for which the AC50 in [1] is 29.5 µM (active); in [2], 30.7 µM (active); in assay [3] it was 30.5 µM (active); in assay [4] it was 20 µM (active); in [8], 20 µM (active); in assay [9] it was 30.3 µM (active). Also, in assay [10], the AC50 is 30.8 µM (active). For the same molecule, the outcome in assay [5], in [6] and in assay [7] was inactive.

On to `C[C@]12CC[C@@H]3c4ccc(O)cc4CC[C@H]3[C@@H]1C[C@@H](O)[C@@H]2O`, for which the result in assay [1], in assay [2], in assay [3], in assay [4], in assay [5] and in assay [6] was inactive. The outcome in [7], in assay [8], in assay [9] and in assay [10] was inactive.

As for `Clc1ccc(Nc2nnc(Cc3ccncc3)c3ccccc23)cc1`, the result in assay [1], in [2], in [3], in assay [4], in assay [5] and in assay [6] was inactive. Moreover, the result in assay [7] and in assay [8] was inactive. In addition, the results for the AC50 in [9] and in [10] were 3.02 µM (active) and 1.99 µM (active), respectively.

Turning to `CCCCC(CC)C(=O)OCCOCCOCCOCCOC(=O)C(CC)CCCC` (stereo not given), the result in assay [1], in assay [2], in assay [3], in [4], in [5] and in assay [6] was inactive. For the same molecule, the outcome in assay [7], in assay [8], in assay [9] and in assay [10] was inactive.

In the case of `CN(Cc1cnc2nc(N)nc(N)c2n1)c1ccc(C(=O)N[C@@H](CCC(=O)O)C(=O)O)cc1`, the outcome in assay [1], in assay [2], in [3], in [4], in [5] and in assay [6] was inactive. Moreover, the result in assay [7], in assay [8], in assay [9] and in assay [10] was inactive.

In the case of `CN(CCO)S(=O)(=O)C(F)(F)C(F)(F)C(F)(F)C(F)(F)C(F)(F)C(F)(F)C(F)(F)C(F)(F)F`, the outcome in [1], in [2], in assay [3], in assay [4], in assay [5] and in assay [6] was inactive. Besides, the outcome in assay [7], in assay [8] and in assay [9] was inactive.

In the case of `O=C(NCc1ncc(C(F)(F)F)cc1Cl)c1c(Cl)cccc1Cl`, the result in assay [1], in assay [2], in assay [3], in assay [4], in [5] and in assay [6] was inactive. Also, the outcome in [7], in assay [8], in assay [9] and in assay [10] was inactive.

Consider `O=C(O)C(F)(F)OC(F)(F)C(F)(F)OC(F)(F)C(F)(F)OC(F)(F)C(F)(F)C(F)(F)C(F)(F)F`, for which the AC50 in [1] is 12.1 µM (active) and 10.3 µM (active); in assay [2], 7.6 µM (active) and 8.44 µM (active); in assay [3] it was 7.84 µM (active) and 6.66 µM (active); in assay [4] it was 11.4 µM (active); in assay [5], 20.7 µM (active) and 21.8 µM (active); in assay [6] it was 7.51 µM (active) and 7.14 µM (active). In addition, the AC50 in [7] is 8.04 µM (active); in assay [8], 14.2 µM (active) and 11.1 µM (active); in [9], 8.14 µM (active) and 7.33 µM (active). Moreover, in assay [7], the result was inactive.

Regarding `COC1=CC(=O)C[C@@H](C)[C@]12Oc1c(Cl)c(OC)cc(OC)c1C2=O`, the outcome in assay [1], in assay [2], in assay [3], in assay [5], in [6] and in [7] was inactive. For the same molecule, the outcome in assay [9] and in [10] was inactive. Moreover, the half-maximal activity concentration (AC50) in assay [4] was 0.497 µM (active); in assay [8] it was 1.98 µM (active).

As for `C=CC(=O)OCCC(F)(F)C(F)(F)C(F)(F)C(F)(F)C(F)(F)C(F)(F)C(F)(F)C(F)(F)F`, the result in assay [1], in assay [2], in assay [3], in assay [4], in [5] and in assay [6] was inactive. The result in assay [7], in assay [8] and in assay [9] was inactive.

`O=S(=O)(O)C(F)(F)C(F)(F)C(F)(F)C(F)(F)C(F)(F)C(F)(F)C(F)(F)C(F)(F)C(F)(F)C(F)(F)F`: the outcome in assay [1], in assay [2], in assay [3], in assay [4], in [6] and in assay [7] was inactive. Further, the outcome in assay [8] and in assay [9] was inactive. Also, the concentration at half-maximal activity (AC50) in [3] is 0.201 µM (active); in assay [5], 6.49 µM (active) and 3.75 µM (active).

On to `CCCCC=O`, for which the result in assay [1], in assay [2], in assay [3], in [4], in assay [5] and in [6] was inactive. The result in assay [7], in assay [8], in [9] and in assay [10] was inactive.

Regarding `O=P(O)(O)CCC(F)(F)C(F)(F)C(F)(F)C(F)(F)C(F)(F)C(F)(F)C(F)(F)C(F)(F)F`, the AC50 in assay [1] was 0.615 µM (active); in assay [4], 29.5 µM (active) and 18.4 µM (active). For the same molecule, the outcome in assay [1], in [2], in [3], in assay [5], in assay [6] and in assay [7] was inactive. Also, the outcome in assay [8] and in assay [9] was inactive.

Turning to `O=P(O)(O)CCC(F)(F)C(F)(F)C(F)(F)C(F)(F)C(F)(F)C(F)(F)F`, the outcome in assay [1], in assay [2], in assay [3], in assay [4], in [5] and in assay [6] was inactive. In addition, the result in [7], in assay [8] and in assay [9] was inactive.

In the case of `Oc1ccc(Cc2ccccc2O)cc1`, the result in [1], in assay [2], in assay [3], in [4], in assay [5] and in assay [6] was inactive. Besides, the outcome in assay [7], in assay [8] and in assay [9] was inactive.
